This passage reports inhibition results from PubChem BioAssay AID778 (Sanford-Burnham Center for Chemical Genomics, 2007).

The structures appear in SMILES notation. Out of some 96,000 compounds screened, about 20,000 (21%) were called active.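 How the source made its calls: active means CYP2C19 inhibition above a set limit at 5 µM in the primary screen (cut at about 50% in these data); inactive means the rest.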 These entries were drawn from the full list.

The target of the assay is Cytochrome P450 2C19 (Homo sapiens) (UniProt P33261). Briefly: blockers of cytochrome P450 2C19 activity – biochemical, luminescence, ADME assay, primary screen (AID 778).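 Further: plate controls were negative control wells for no effect and 2.5 mM tranylcypromine positive control for full effect.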 Particulars: CYP2C19 Supersomes, luciferin-H EGE luminescence, 30 min; at 5 µM; stronger effect = higher value.
Cytochrome P450 2C19 (Homo sapiens), sequence (P33261 whole entry, looked up): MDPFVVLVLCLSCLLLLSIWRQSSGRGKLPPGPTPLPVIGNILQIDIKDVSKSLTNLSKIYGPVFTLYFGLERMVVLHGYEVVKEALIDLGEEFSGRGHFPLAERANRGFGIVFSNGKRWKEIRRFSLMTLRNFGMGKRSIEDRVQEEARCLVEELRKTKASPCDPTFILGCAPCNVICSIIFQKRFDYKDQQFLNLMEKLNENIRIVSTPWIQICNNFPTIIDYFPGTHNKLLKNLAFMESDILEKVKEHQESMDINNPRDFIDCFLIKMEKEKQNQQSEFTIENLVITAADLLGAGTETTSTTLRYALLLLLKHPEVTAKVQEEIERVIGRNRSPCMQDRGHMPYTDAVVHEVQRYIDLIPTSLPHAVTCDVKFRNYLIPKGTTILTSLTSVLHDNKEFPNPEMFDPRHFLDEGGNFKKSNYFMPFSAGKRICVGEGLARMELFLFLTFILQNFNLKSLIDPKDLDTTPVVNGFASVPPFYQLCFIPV
What is called inhibition is the change of the read-out against control, counted positive when it falls. Regarding `COCCNC(=O)Cn1cc2c(n1)CCCCC2`, the inhibition is -6.8% (inactive). Then `CCOc1cc2c(cc1OCC)C(C(=O)O)C(c1ccc(OC)c(O)c1)N(C)C2=O` (configuration not stated), with -11.4% (inactive); and `CCCCOC(=O)Nc1sc2nc(C)cc(C)c2c1-n1cccc1`, with 9.4% (inactive). Then `O=C(COc1ccc2c3c(c(=O)oc2c1)CCC3)NC1CCCCC1`, with 54.4% (active); and `CC(C)n1c(SCC(=O)Nc2ccccc2N2CCCCC2)nc2c1c(=O)n(C)c(=O)n2C`, with 40.4% (inactive); and `O=C(O)C1CCCCC1C(=O)Nc1ccc(Cl)cc1` (configuration not stated), with 29.9% (inactive).

For `CC(C)(C)NC(=O)Cn1cnc([N+](=O)[O-])n1`, the inhibition was 6.1% (inactive). Then `O=C1N=C2SCCN2/C1=C\c1c(Cl)cccc1Cl`, with 11.1% (inactive). For `COc1cc2[nH]c(=O)n(CCC(=O)NC3CCN(Cc4ccccc4)CC3)c(=O)c2cc1OC`, the inhibition was -19% (inactive). Under `CCc1ccc(CNC(=O)C2CC(=O)N(CCc3ccc(C)cc3)C2)cc1` (configuration not stated) stands 54.2% (active); under `CCCCNC(=O)C(=O)c1ccccc1NC(C)=O`, 13% (inactive).

Regarding `C=CCNC(=O)c1cc2nc(C3CC3)cc(C(F)F)n2n1`, the inhibition was 51.2% (active). Then `CCOC(=O)Cc1csc(NC(=O)CSc2nc(C)cc(=O)[nH]2)n1`, with 12.8% (inactive); and `Cc1ccc(-c2ccc(=O)n(CC(=O)NCCCN3CCCCC3)n2)cc1`, with 6.9% (inactive). Under `CC12c3ccccc3C(c3ccccc31)C1C(=O)N(Cc3cccnc3)C(=O)C12` (configuration not stated) stands 81.2% (active); under `CCOC(=O)c1cc(NC(=O)SCC(=O)O)c(C)nc1C`, 24.3% (inactive); under `O=C(Nc1ccc2sc3ccccc3c(=O)c2c1)c1ccccc1Cl`, 14.5% (inactive). Then `O=C(CCCCn1c(=O)[nH]c2ccccc2c1=O)NCc1ccc2c(c1)OCO2`, with 28% (inactive); and `Cc1nc(NC2=NC(C(=O)Nc3ccc(Cl)cc3)CC(=O)N2)nc2ccccc12` (configuration not stated), with 2.5% (inactive); and `O=C1c2ccccc2C2=Nc3ccccc3SC(c3ccccc3F)C12` (configuration not stated), with 8% (inactive). On to `NC(=O)c1ncc(C(F)(F)F)cc1Oc1ccc(F)cc1`, for which the inhibition is 31.9% (inactive).

`O=C(CSCc1ccc([N+](=O)[O-])cc1)NCCSCc1ccccc1`: the inhibition is 21.3% (inactive).

As for `COC(=O)c1ccc(CN(c2ccccc2OC)S(=O)(=O)c2cccs2)o1`, the inhibition was 98.5% (active). As for `N#Cc1c(N)n(CCOC(=O)c2ccc(Cl)cc2)c2nc3ccccc3nc12`, the inhibition is 29.4% (inactive). Then `CCOC(=O)CN(C(=O)CN1CCOCC1)c1ccc(Br)cc1`, with 64.6% (active); and `CCn1c(=N)n(CC(=O)c2cccc(OC)c2)c2ccccc21`, with -12.1% (inactive); and `CC(C)c1nnc(NC(=O)C2CCCN2S(=O)(=O)c2ccc(Cl)cc2)s1` (configuration not stated), with 17.2% (inactive). Then `CCC(=O)N(Cc1ccccc1)c1ccccn1`, with -5.8% (inactive). Regarding `COc1cc(OC)c(C(=O)NC2CC(C)(C)NC(C)(C)C2)cc1OC`, the inhibition was -7.8% (inactive). For the molecule `O=C(NCCCCO)C(F)(F)C(F)(F)C(F)(F)C(=O)NCCCCO`, the inhibition is 9.4% (inactive). Then `c1cncc(-c2nnc3n2C2(CCCCC2)Cc2ccccc2-3)c1`, with 3% (inactive); and `O=C(COc1ccc2c(C(F)(F)F)cc(=O)oc2c1)Nc1ccc2c(c1)OCCO2`, with -8.9% (inactive). Then `COc1cccc(OC)c1OCCN1CCN(C(=O)c2ccco2)CC1`, with 21% (inactive); and `Cc1ccc(Cn2ccc(NC(=O)c3cc(C(C)C)on3)n2)cc1`, with 97.2% (active); and `CN(C(=O)CC(NC(=O)c1ccccc1)(c1ccccc1)c1ccccc1)c1ccccc1`, with 36.4% (inactive). `CCCCNC(=O)C1CCCNC1=O` (configuration not stated): the inhibition was -19% (inactive).

For the molecule `O=C(CSC1=Nc2ccccc2C2=NC(CC(=O)NCc3ccco3)C(=O)N12)NCc1ccco1` (configuration not stated), the inhibition was 10.6% (inactive). Take `CCOc1ccc(NC(=O)CCS(=O)(=O)c2cccc3nsnc23)cc1`: the inhibition is 44.4% (inactive). Then `COc1ccc(Nc2ncc(C(=O)N3CCN(c4ccccc4OC)CC3)c3ccccc23)cc1`, with 51.6% (active); and `O=C(NCCc1ccccc1)c1ccc(OCCOc2ccccc2)cc1`, with -7.8% (inactive). Under `C/C(=C(\C#N)C(=O)NCCCN1CCOCC1)N(C)C` stands -11.3% (inactive); under `c1csc(-c2nc(-c3ccncc3)no2)c1`, 72.2% (active). Then `O=C(Nc1ccc2c(c1)CCC2)c1cccc(S(=O)(=O)N2CCN(c3ccc(F)cc3)CC2)c1`, with 26% (inactive); and `CC1(C)Cc2nc3sc4c(SCC(=O)NC(c5ccccc5)c5ccccc5)ncnc4c3cc2CO1`, with 15.3% (inactive). In the case of `COc1ccc(-c2nnc(SCC(=O)c3ccco3)n2-c2ccccc2)cc1`, the inhibition was -13.8% (inactive). `CSc1nc2ccccc2cc1/C=C(\C#N)c1ccc(Cl)cc1Cl`: the inhibition is 12.7% (inactive).

`Cc1ccc(S(=O)(=O)N(C)CC(=O)N2CCc3ccccc32)cc1`: the inhibition was 9.1% (inactive). Then `Cc1nc(SC(C)C)[nH]c(=O)c1Cc1ccccc1`, with 38.8% (inactive); and `Cn1c(=O)c2c(ncn2CC(COCc2ccccc2Cl)OCc2ccccc2Cl)n(C)c1=O` (configuration not stated), with 49.2% (inactive). Then `N#Cc1ccc(OCCN2C(=O)NC3(CCSC3)C2=O)cc1` (configuration not stated), with -8.7% (inactive); and `O=C(CN(CC1CCCO1)C(=O)CNS(=O)(=O)c1ccccc1)NCc1ccccc1` (configuration not stated), with 4.5% (inactive). Then `CC1=C(C(=O)OCc2ccccc2)C(c2ccco2)n2ncnc2N1` (configuration not stated), with 90.2% (active). Regarding `O=C(Nc1cccc(Cl)c1)Nc1nnc(-c2ccccc2)o1`, the inhibition is 12.7% (inactive). Under `C/C(=C\C(=O)c1ccc(Br)cc1)N1CCCCC1` stands 7.2% (inactive); under `CN(CCO)Cc1csc2ccc(Br)cc12`, -8.9% (inactive); under `Cn1cc([N+](=O)[O-])c(C(=O)Nc2ccc3c(c2)OCCO3)n1`, 43.6% (inactive).

As to `COC(=O)Cc1c(C)c2ccc(OCC(=O)NCc3ccc4c(c3)OCO4)cc2oc1=O`, the inhibition is 21.2% (inactive).

As to `C[C@@H](Nc1nc(-c2ccccc2)nc2c1oc1ccccc12)C(=O)O`, the inhibition is 1.5% (inactive). For the molecule `COC(=O)c1ccccc1NC(=O)CN(Cc1ccc(Cl)cc1)S(C)(=O)=O`, the inhibition is 96.6% (active). Turning to `Cc1ccccc1N1C(=O)C2ON(c3ccccc3)C(c3ccncc3)C2C1=O` (configuration not stated), the inhibition is 94.6% (active). Then `CCCNC(=O)NCc1ccc(N2CCCC2=O)cc1`, with 3.6% (inactive). Turning to `c1coc(CNc2ncnc3ccccc23)c1`, the inhibition was -3.8% (inactive).
